For part of these data: Entries with a potency or affinity are not part of this list. Active and inactive are the calls of the source.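 How the source made its calls, unless noted: active means primary screen inhibitor hit that blocks the TRPC4 channel at some tested dose, yielding a dose curve; inactive means the rest.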
Key:
[1] = system: TRPC4 beta (transient receptor potential cation channel C4), mouse; assay: TRPC4 cation channel opening, retest – cell-based, Fluo4 calcium, HEK293 TRPC4beta/mu-opioid, duplicates, 10 µM, confirmation (AID 2426;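 active means fluorescence ratio normalized to control raised more than 50% in primary screen plus both repeat runs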;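 on activation: percent rise of integrated ratio over buffer wells lacking compound which define 0%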); settings: Fluo4 calcium fluorescence, at 10 µM; active compounds read high
[2] = system: transient receptor potential cation channel C4 beta (TRPC4), mouse; assay: TRPC4 cation channel opening, second retest – cell-based, second round, Fluo4, HEK293 TRPC4beta/mu-opioid, 1 µM, confirmation (AID 2461;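 active means primary screen active and over 50% activation in each of two duplicate runs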;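 on activation: 0% = wells without test compound as baseline of integrated fluorescence ratio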); settings: Fluo4 calcium fluorescence, at 1 µM; active compounds read high
[3] = system: TRPC4 (transient receptor potential cation channel C4 beta), mouse; assay: potentiation of DAMGO EC20 TRPC4 response – cell-based, second round, Fluo-4, HEK293 TRPC4beta/mu-opioid, 1 µM, confirmation (AID 2554;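 active means primary screen hit whose fluorescence ratio, in both repeats, exceeds the weak agonist control mean by 3 SD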); settings: DAMGO EC20, Fluo-4 calcium flux, at 1 µM; active compounds read high
[4] = system: TRPC4 beta (transient receptor potential cation channel C4), mouse; assay: potentiation of DAMGO EC20 TRPC4 response – cell-based, Fluo-4, HEK293 TRPC4beta/mu-opioid, confirmation (AID 2555;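 active means primary screen hit whose calcium fluorescence ratio, in both repeats, exceeds the weak agonist control mean by 3 SD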); settings: DAMGO EC20, Fluo-4 calcium flux, at 10 µM; active compounds read high
[5] = target: Short transient receptor potential channel 4 (Mus musculus) (UniProt Q9QUQ5); assay: blockers of DAMGO-evoked TRPC4 calcium flux – cell-based, Fluo4, HEK293 TRPC4beta/mu-opioid, confirmation (AID 2636;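 active means calcium signal cut by more than 3 SD below the full-agonist control yet still positive, in both repeats and the earlier primary screen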); settings: at 10 µM; active compounds read high
Short transient receptor potential channel 4 (Mus musculus), sequence (Q9QUQ5 whole entry, looked up): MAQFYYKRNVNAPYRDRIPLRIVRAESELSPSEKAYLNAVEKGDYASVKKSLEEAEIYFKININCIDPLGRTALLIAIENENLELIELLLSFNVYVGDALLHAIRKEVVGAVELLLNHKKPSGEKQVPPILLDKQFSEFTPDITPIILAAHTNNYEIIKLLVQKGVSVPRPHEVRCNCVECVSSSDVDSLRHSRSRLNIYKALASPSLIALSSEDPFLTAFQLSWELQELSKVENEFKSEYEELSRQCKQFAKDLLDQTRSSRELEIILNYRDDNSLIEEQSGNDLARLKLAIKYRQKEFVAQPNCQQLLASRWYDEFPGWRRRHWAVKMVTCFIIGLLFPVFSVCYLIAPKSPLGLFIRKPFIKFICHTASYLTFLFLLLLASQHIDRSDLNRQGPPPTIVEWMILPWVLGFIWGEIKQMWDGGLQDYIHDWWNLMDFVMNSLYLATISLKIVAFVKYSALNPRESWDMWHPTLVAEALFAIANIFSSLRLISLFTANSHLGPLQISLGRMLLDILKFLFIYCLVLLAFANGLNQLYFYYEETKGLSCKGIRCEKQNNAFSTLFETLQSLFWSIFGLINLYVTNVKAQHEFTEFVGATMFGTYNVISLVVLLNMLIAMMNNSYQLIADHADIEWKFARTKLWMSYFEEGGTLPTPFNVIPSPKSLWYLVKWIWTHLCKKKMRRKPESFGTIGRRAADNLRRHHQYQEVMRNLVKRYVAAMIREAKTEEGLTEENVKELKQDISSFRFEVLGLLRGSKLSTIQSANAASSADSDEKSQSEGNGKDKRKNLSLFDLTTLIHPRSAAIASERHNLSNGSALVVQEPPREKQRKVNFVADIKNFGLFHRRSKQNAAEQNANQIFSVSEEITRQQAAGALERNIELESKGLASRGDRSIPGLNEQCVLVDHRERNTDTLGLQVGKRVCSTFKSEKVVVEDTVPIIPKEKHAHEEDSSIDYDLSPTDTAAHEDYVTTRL

[6] = target: Short transient receptor potential channel 4 (Mus musculus) (UniProt Q9QUQ5); assay: blockers of DAMGO-evoked TRPC4 calcium flux – cell-based, second round, Fluo4, HEK293 TRPC4beta/mu-opioid, 1 µM, confirmation (AID 2637;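 active means calcium signal ratio cut to more than 3 SD under the fully stimulated control mean yet still positive, in both repeats and the primary screen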); settings: at 1 µM; active compounds read high
[7] = target: Short transient receptor potential channel 4 (Mus musculus) (UniProt Q9QUQ5); assay: potentiation of DAMGO-evoked TRPC4 calcium signal – cell-based, HEK293 TRPC4/mu-opioid, Fluo-4 calcium, EC20 DAMGO, dose response (AID 434941;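 active means earlier screen potentiator hit that boosts the TRPC4 ion channel at some dose, with a dose response; inactive means no potentiation, no dose response, or not a prior hit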;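 further: calcium entry triggered by an EC20 dose of DAMGO at the co-expressed mu-opioid receptor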)
[8] = target: Short transient receptor potential channel 4 (Mus musculus) (UniProt Q9QUQ5); assay: block of DAMGO-driven TRPC4 calcium entry – cell-based, HEK293 TRPC4/mu-opioid, Fluo-4 calcium, dose response (AID 434942)
[9] = target: Short transient receptor potential channel 6 (Mus musculus) (UniProt Q61143); assay: TRPC6 blockade by TRPC4 inhibitor hits – cell-based, HEK293, membrane potential dye, duplicate, selectivity assay for TRPC4 inhibitor project, confirmation (AID 434948;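 active means active in primary screen and both duplicates, each dropping signal beyond three positive-control SD with fluorescence still positive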); settings: HEK293 TRPC6, membrane potential dye fluorescence, at 10 µM, stimulated with maximal-effect acetylcholine; active compounds read high
Short transient receptor potential channel 6 (Mus musculus), sequence (Q61143 whole entry, looked up): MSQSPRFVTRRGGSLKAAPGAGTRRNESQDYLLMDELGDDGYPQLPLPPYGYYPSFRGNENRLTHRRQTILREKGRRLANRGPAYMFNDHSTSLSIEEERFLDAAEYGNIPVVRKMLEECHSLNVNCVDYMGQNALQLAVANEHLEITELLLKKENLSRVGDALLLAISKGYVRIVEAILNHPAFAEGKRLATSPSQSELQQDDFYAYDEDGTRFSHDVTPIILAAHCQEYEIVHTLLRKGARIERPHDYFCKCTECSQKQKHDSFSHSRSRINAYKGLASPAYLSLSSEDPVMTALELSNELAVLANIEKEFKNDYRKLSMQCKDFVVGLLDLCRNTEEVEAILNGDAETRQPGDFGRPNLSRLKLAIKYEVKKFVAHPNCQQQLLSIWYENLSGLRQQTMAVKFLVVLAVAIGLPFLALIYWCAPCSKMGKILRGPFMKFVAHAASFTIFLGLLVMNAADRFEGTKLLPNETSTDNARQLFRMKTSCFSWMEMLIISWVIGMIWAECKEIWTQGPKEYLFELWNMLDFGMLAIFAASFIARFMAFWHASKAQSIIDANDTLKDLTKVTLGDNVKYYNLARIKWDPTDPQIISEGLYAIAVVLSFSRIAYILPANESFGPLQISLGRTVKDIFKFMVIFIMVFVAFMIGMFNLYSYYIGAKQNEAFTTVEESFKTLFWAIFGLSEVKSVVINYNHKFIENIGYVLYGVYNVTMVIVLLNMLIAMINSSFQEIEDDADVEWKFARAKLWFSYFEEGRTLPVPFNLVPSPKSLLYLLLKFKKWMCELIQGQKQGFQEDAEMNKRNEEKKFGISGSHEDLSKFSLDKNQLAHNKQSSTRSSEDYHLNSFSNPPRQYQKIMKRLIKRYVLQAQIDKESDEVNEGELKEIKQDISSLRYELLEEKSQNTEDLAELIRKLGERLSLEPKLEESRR

[10] = target: Short transient receptor potential channel 6 (Mus musculus) (UniProt Q61143); assay: TRPC6 opening by TRPC4 activator hits – cell-based, HEK293, membrane potential dye, duplicate, selectivity assay for TRPC4 activator project, confirmation (AID 434950;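 active means membrane potential signal rise above negative control mean plus 3 SD in both duplicates, also active in the earlier TRPC4 screen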;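 on activation: 0% = buffer only wells and 100% = acetylcholine maximal-effect wells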); settings: HEK293 TRPC6, membrane potential fluorescence, at 10 µM; activation: active compounds read high; outcome: activation
[11] = target: Short transient receptor potential channel 6 (Mus musculus) (UniProt Q61143); assay: positive modulators of mouse TRPC6 channel – HEK293 cells, membrane potential dye, duplicate, selectivity assay for TRPC4 potentiator project, confirmation (AID 434952;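 active means compound raising the membrane signal above positive-control mean plus 3 SD in both repeats, and a primary screen hit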); settings: HEK293 TRPC6, membrane potential dye fluorescence, at 10 µM, maximal acetylcholine added after compound; active compounds read high
[12] = target: Short transient receptor potential channel 4 (Mus musculus) (UniProt Q9QUQ5); assay: calcium flux activators in TRPC4/5HT1a cells, counter-screen for TRPC4 activator project, cell-based, second counter screen, HEK293 TRPC4/5HT1a, Fluo-4 (AID 434977;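 active means calcium signal rise above buffer-control mean plus 5 SD in both duplicates, and also a hit in the primary screen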;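 on activation: plate controls were assay buffer for no effect and maximal serotonin response for full effect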); settings: Fluo-4 calcium flux, at 10 µM; active compounds read high
[13] = serotonin-gated TRPC4 signal block – cell-based, second counter screen, HEK293 TRPC4/5HT1a, Fluo-4, counter-screen for TRPC4 inhibitor project, confirmation (AID 434978;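 active means primary screen active whose calcium signal fell more than 3 SD beyond the full-serotonin control mean in both duplicate plates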;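 further: serotonin given first at submaximal then at maximal dose after compound preincubation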); settings: Fluo-4 calcium flux, at 10 µM, serotonin added to trigger calcium flux; active compounds read high
[14] = system: TRPC4 (mouse), co-expressed with 5HT1a in HEK293; assay: enhancement of serotonin-evoked TRPC4 response – cell-based, second counter screen, HEK293 TRPC4/5HT1a, Fluo-4, counter-screen for TRPC4 potentiator project, confirmation (AID 434979;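 active means signal rise over 3 SD above mean of control wells given weak agonist, in both repeats and first screen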); settings: Fluo-4 calcium flux, at 10 µM, serotonin added at its EC20 dose; active compounds read high
[15] = nonspecific calcium rise without TRPC4 – cell-based, HEK293 mu-opioid receptor line, counter-screen for TRPC4 activator project, confirmation (AID 449723;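 active means hit in primary screen, with calcium signal over 5 SD above buffer well mean in both duplicates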;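 further: counter screen cells carry the mu-opioid receptor alone and lack TRPC4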); settings: HEK293 mu-opioid cells, Fluo-4 calcium fluorescence, at 10 µM; active compounds read high
[16] = nonspecific potentiation of DAMGO calcium response – cell-based, HEK293 mu-opioid receptor line, counter-screen for TRPC4 allosteric potentiator project, confirmation (AID 449724;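 active means calcium signal rise more than 3 SD above the low-dose agonist control mean, in both duplicate plates and the primary screen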); settings: HEK293 mu-opioid receptor cells, Fluo-4 calcium flux, at 10 µM, compound added before EC20 DAMGO stimulus; active compounds read high

Cc1cccc2cc(C(c3nnnn3Cc3ccccc3)N3CCN(C)CC3)c(=O)[nH]c12 (stereo not given)
active: activation [1] 118% | activation [10] 29%
inactive: outcome [2] | outcome [3] | outcome [4] | outcome [5] | outcome [6] | outcome [7] | outcome [8] | outcome [9] | outcome [11] | outcome [12] | outcome [13] | outcome [14] | outcome [15] | outcome [16]

O=C(COc1ccccc1)NNC(=S)NC(=O)c1ccc(Cl)cc1Cl
inactive: outcome [2] | outcome [3] | outcome [4] | outcome [5] | outcome [6] | outcome [7] | outcome [8] | outcome [9] | outcome [10] | outcome [11] | outcome [13] | outcome [14] | outcome [15] | outcome [16]
active: activation [1] 63% | activation [12] 44.7%

CN(CCc1nc2ccc(Cl)cc2[nH]1)Cc1nc(CC2CC2)no1
active: activation [1] 115% | activation [12] 23.4%
inactive: outcome [2] | outcome [3] | outcome [4] | outcome [5] | outcome [6] | outcome [7] | outcome [8] | outcome [9] | outcome [10] | outcome [11] | outcome [13] | outcome [14] | outcome [15] | outcome [16]

O=C(c1c(F)cccc1F)N1CCN(c2ncc(Br)cn2)CC1
inactive: outcome [3] | outcome [4] | outcome [5] | outcome [6] | outcome [7] | outcome [8] | outcome [9] | outcome [11] | outcome [13] | outcome [14] | outcome [15] | outcome [16]
active: activation [1] 158% | activation [2] 86% | activation [10] 34% | activation [12] 68.5%

FC(F)(F)c1cnc(N2CCCN(C(=S)Nc3ccccc3)CC2)c(Cl)c1
inactive: outcome [3] | outcome [4] | outcome [5] | outcome [6] | outcome [7] | outcome [8] | outcome [9] | outcome [10] | outcome [11] | outcome [13] | outcome [14] | outcome [15] | outcome [16]
active: activation [1] 208% | activation [2] 62% | activation [12] 84.8%

Cc1nc(NCC(c2ccccc2)N(C)C)c2c(C)c(C)sc2n1 (stereo not given)
inactive: outcome [3] | outcome [4] | outcome [5] | outcome [6] | outcome [7] | outcome [8] | outcome [9] | outcome [10] | outcome [11] | outcome [13] | outcome [14] | outcome [15] | outcome [16]
active: activation [1] 204% | activation [2] 78% | activation [12] 27.8%

CCN1C(=O)c2cccc3c(S(=O)(=O)Nc4ccccc4OC)ccc1c23
inactive: outcome [1] | outcome [2] | outcome [3] | outcome [4] | outcome [5] | outcome [6] | outcome [7] | outcome [8] | outcome [9] | outcome [10] | outcome [11] | outcome [12] | outcome [13] | outcome [14] | outcome [15] | outcome [16]

O=C(NCCc1cccc(Cl)c1)c1ccc(OC2CCN(Cc3ccccn3)CC2)cc1
inactive: outcome [2] | outcome [3] | outcome [4] | outcome [5] | outcome [6] | outcome [7] | outcome [8] | outcome [9] | outcome [11] | outcome [12] | outcome [13] | outcome [14] | outcome [15] | outcome [16]
active: activation [1] 69% | activation [10] 43.5%

CC(=O)Nc1ccc(CN2CCCC(C(=O)c3ccc(C(F)(F)F)cc3)C2)cc1 (stereo not given)
inactive: outcome [3] | outcome [4] | outcome [5] | outcome [6] | outcome [7] | outcome [8] | outcome [9] | outcome [11] | outcome [13] | outcome [14] | outcome [15] | outcome [16]
active: activation [1] 358% | activation [2] 86% | activation [10] 37.5% | activation [12] 40.5%

CCOC(=O)c1oc2ccc(OC)cc2c1NC(=O)CN1CCN(C)CC1
active: activation [10] 32% | activation [12] 12.8%
inactive: outcome [1] | outcome [2] | outcome [3] | outcome [4] | outcome [5] | outcome [6] | outcome [7] | outcome [8] | outcome [9] | outcome [11] | outcome [13] | outcome [14] | outcome [15] | outcome [16]

COC(=O)[C@@]1(Cc2ccc(F)cc2)[C@H]2c3cc(C(=O)N(C)C)n(CCc4ccccn4)c3C[C@H]2CN1C(=O)c1ccccc1
active: activation [1] 136% | activation [10] 54%
inactive: outcome [2] | outcome [3] | outcome [4] | outcome [5] | outcome [6] | outcome [7] | outcome [8] | outcome [9] | outcome [11] | outcome [12] | outcome [13] | outcome [14] | outcome [15] | outcome [16]

CCC1(c2ccc(F)cc2)NC(=O)N(CC(=O)c2cc(C)n(C3CC3)c2C)C1=O (stereo not given)
active: potentiation [4] 16% | activation [12] 27% | potentiation [14] 24.5% | activation [15] 13.8%
inactive: outcome [1] | outcome [2] | outcome [3] | outcome [5] | outcome [6] | outcome [7] | outcome [8] | outcome [9] | outcome [10] | outcome [11] | outcome [13] | outcome [16]

O=C(NCCc1ccccn1)c1ccc(OC2CCN(CCc3ccccc3)CC2)cc1
active: activation [1] 76% | activation [10] 44.5%
inactive: outcome [2] | outcome [3] | outcome [4] | outcome [5] | outcome [6] | outcome [7] | outcome [8] | outcome [9] | outcome [11] | outcome [12] | outcome [13] | outcome [14] | outcome [15] | outcome [16]

C=CCn1c(CCNC(=O)C(C)(C)C)nc2ccccc21
active: activation [1] 151% | activation [10] 37% | activation [12] 30.7%
inactive: outcome [2] | outcome [3] | outcome [4] | outcome [5] | outcome [6] | outcome [7] | outcome [8] | outcome [9] | outcome [11] | outcome [13] | outcome [14] | outcome [15] | outcome [16]

CC(c1cccnc1)N(CCN(C)C)C(=O)Nc1ccc(Cl)c(Cl)c1 (stereo not given)
active: activation [10] 34%
inactive: outcome [1] | outcome [2] | outcome [3] | outcome [4] | outcome [5] | outcome [6] | outcome [7] | outcome [8] | outcome [9] | outcome [11] | outcome [12] | outcome [13] | outcome [14] | outcome [15] | outcome [16]

From PubChem BioAssay
